From article PMC7862700, “An all-to-all approach to the identification of sequence-specific readers for epigenetic DNA modifications on cytosine”

Legend:
Experiment in all cases: DAPPL (digital affinity profiling via proximity ligation, sequencing); 10 mM Tris-HCl pH 7.5, 50 mM NaCl, 1 mM DTT, 4% glycerol, room temperature, 30 min; GST-TFs on glutathione beads, 16-mer random dsDNA library, 0.1% formaldehyde crosslink after washing; high values mean tight binding
Conditions in all cases: protein: recombinant; tags: N-terminal GST; dsDNA, one strand shown
ERF = biological target: T1, ERF (Homo sapiens, UniProt P50548 1-548)
T1 sequence: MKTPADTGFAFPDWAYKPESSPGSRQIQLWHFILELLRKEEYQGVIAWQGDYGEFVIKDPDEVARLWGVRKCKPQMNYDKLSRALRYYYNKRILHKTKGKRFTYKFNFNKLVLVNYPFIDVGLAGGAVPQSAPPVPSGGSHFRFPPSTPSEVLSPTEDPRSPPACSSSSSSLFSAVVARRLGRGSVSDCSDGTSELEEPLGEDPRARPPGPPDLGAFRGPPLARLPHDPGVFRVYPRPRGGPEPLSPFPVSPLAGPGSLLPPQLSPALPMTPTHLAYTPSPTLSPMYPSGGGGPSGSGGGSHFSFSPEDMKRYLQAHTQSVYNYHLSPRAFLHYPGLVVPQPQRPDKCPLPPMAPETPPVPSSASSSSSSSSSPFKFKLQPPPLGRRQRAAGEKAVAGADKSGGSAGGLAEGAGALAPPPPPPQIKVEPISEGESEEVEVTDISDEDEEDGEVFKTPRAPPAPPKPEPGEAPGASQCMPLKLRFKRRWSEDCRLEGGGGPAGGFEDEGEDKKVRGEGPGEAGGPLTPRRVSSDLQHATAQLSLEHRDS
Method in brief: (§1)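 Human transcription factors fused to GST were expressed in yeast, captured on glutathione beads, given DNA barcodes and pooled with a GST-only negative control. Pools were incubated with 200 nmole of a 16-mer random double-stranded DNA library in Tris/NaCl/DTT/glycerol buffer at room temperature for 30 min. They were then washed, crosslinked with 0.1% formaldehyde, proximity-ligated (BsaI/T4 ligase, 1 h, 37 °C), PCR-amplified and sequenced on an Illumina NextSeq500. Binding signal is each 6-mer's read frequency for a factor divided by its frequency for the GST control.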

ETV3L = biological target: T2, ETV3L (Homo sapiens, UniProt Q6ZN32 1-361)
T2 sequence: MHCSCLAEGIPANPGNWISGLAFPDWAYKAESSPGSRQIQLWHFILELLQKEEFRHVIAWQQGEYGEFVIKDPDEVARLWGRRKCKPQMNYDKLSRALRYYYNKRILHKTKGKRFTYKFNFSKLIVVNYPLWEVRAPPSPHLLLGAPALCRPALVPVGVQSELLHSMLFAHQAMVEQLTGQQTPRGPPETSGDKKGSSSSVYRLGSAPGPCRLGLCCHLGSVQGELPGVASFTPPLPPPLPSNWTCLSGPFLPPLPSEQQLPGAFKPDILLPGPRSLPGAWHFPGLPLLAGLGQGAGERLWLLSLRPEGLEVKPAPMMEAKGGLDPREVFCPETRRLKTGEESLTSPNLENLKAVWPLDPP
Method in brief: as §1

ETS2 = biological target: T3, ETS2 (Homo sapiens, UniProt P15036 1-469)
T3 sequence: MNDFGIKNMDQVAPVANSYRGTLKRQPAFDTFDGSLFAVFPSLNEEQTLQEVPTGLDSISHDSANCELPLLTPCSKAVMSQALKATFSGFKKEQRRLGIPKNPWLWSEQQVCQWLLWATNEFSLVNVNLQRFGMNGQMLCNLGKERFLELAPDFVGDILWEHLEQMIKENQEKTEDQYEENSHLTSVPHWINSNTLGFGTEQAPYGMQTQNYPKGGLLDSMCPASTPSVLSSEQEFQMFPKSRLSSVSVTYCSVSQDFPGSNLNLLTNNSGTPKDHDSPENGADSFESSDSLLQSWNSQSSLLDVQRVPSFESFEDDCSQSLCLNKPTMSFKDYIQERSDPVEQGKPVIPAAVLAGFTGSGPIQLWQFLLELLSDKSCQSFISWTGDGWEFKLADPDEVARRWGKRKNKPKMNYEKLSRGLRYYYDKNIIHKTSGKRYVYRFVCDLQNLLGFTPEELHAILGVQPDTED
Method in brief: as §1

SPDEF = biological target: T4, SPDEF (Homo sapiens, UniProt O95238 1-335)
T4 sequence: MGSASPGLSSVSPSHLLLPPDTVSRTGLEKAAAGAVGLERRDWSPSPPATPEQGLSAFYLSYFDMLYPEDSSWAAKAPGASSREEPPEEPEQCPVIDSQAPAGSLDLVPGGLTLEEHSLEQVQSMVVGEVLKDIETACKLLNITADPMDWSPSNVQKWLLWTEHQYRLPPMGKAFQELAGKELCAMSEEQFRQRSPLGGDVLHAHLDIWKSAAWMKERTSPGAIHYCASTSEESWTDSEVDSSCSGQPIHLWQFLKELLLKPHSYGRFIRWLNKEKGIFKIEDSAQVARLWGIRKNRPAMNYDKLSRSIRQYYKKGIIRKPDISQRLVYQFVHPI
Method in brief: as §1

ETV7 = biological target: T5, ETV7 (Homo sapiens, UniProt Q9Y603 1-341)
T5 sequence: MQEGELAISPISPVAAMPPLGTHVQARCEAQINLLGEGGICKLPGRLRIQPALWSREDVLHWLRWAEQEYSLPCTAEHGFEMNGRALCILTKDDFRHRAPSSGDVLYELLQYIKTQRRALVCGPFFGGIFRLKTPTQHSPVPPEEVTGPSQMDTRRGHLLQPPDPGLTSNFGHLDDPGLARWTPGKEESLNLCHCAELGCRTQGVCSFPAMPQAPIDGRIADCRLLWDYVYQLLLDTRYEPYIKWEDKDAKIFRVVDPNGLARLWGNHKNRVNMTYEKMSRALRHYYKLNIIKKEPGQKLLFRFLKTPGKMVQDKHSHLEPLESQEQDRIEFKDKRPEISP
Method in brief: as §1

ELF5 = biological target: T6, ELF5 (Homo sapiens, UniProt Q9UKW6-2 1-255)
T6 sequence: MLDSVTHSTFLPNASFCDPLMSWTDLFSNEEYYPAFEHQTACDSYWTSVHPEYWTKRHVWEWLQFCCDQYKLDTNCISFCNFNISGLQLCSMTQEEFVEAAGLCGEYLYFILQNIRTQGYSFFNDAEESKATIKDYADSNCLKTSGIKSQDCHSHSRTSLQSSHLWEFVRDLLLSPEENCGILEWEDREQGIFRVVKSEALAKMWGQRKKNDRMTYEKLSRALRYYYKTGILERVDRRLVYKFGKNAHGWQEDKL
Method in brief: as §1

ETV3 = biological target: T7, ETV3 (Homo sapiens, UniProt P41162-2 1-143)
T7 sequence: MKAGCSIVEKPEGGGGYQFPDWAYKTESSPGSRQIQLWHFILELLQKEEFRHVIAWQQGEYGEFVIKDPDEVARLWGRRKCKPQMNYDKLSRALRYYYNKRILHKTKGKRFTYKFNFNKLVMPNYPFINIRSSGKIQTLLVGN
Method in brief: as §1

ETV6 = ETV6 (Homo sapiens, UniProt P41212 1-452)
ETV6, sequence (P41212 whole entry): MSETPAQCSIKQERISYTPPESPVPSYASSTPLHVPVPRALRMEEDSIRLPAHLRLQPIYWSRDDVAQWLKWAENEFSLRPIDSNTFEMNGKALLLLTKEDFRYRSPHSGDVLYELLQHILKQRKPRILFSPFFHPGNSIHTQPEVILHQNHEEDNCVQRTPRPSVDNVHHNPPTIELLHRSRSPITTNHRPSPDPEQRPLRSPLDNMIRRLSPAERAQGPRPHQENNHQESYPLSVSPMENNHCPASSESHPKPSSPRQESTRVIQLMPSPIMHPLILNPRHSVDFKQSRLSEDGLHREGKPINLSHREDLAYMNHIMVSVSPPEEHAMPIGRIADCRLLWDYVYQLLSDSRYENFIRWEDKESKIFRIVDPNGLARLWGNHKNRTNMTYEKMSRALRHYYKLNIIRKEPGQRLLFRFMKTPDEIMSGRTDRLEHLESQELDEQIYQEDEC
Method in brief: as §1

Sequence | binding signal (ERF) | binding signal (ETV3L) | binding signal (ETS2) | binding signal (SPDEF) | binding signal (ETV7) | binding signal (ELF5) | binding signal (ETV3) | binding signal (ETV6)
GCTCTG | 1.03 fold enrichment (6-mer frequency, TF over GST control) | 1.23 fold enrichment (6-mer frequency, TF over GST control) | 1.12 fold enrichment (6-mer frequency, TF over GST control) | 1.06 fold enrichment (6-mer frequency, TF over GST control) | 1.17 fold enrichment (6-mer frequency, TF over GST control) | 1.02 fold enrichment (6-mer frequency, TF over GST control) | 1.17 fold enrichment (6-mer frequency, TF over GST control) | 1.17 fold enrichment (6-mer frequency, TF over GST control)
ATGGAA | 1.23 fold enrichment (6-mer frequency, TF over GST control) | 1.18 fold enrichment (6-mer frequency, TF over GST control) | 1.23 fold enrichment (6-mer frequency, TF over GST control) | 1.2 fold enrichment (6-mer frequency, TF over GST control) | 1.35 fold enrichment (6-mer frequency, TF over GST control) | 1.13 fold enrichment (6-mer frequency, TF over GST control) | 1.2 fold enrichment (6-mer frequency, TF over GST control) | 1.28 fold enrichment (6-mer frequency, TF over GST control)
TCTACG | 1.46 fold enrichment (6-mer frequency, TF over GST control) | 1.4 fold enrichment (6-mer frequency, TF over GST control) | 1.41 fold enrichment (6-mer frequency, TF over GST control) | 1.33 fold enrichment (6-mer frequency, TF over GST control) | 1.36 fold enrichment (6-mer frequency, TF over GST control) | 1.35 fold enrichment (6-mer frequency, TF over GST control) | 1.32 fold enrichment (6-mer frequency, TF over GST control) | 1.2 fold enrichment (6-mer frequency, TF over GST control)
AACTTC | 2.22 fold enrichment (6-mer frequency, TF over GST control) | 2.51 fold enrichment (6-mer frequency, TF over GST control) | 2.63 fold enrichment (6-mer frequency, TF over GST control) | 2.21 fold enrichment (6-mer frequency, TF over GST control) | 2.3 fold enrichment (6-mer frequency, TF over GST control) | 3.55 fold enrichment (6-mer frequency, TF over GST control) | 2.57 fold enrichment (6-mer frequency, TF over GST control) | 2.76 fold enrichment (6-mer frequency, TF over GST control)
ACAACA | 1.31 fold enrichment (6-mer frequency, TF over GST control) | 1.17 fold enrichment (6-mer frequency, TF over GST control) | 1.18 fold enrichment (6-mer frequency, TF over GST control) | 1.19 fold enrichment (6-mer frequency, TF over GST control) | 1.23 fold enrichment (6-mer frequency, TF over GST control) | 1.22 fold enrichment (6-mer frequency, TF over GST control) | 1.27 fold enrichment (6-mer frequency, TF over GST control) | 1.29 fold enrichment (6-mer frequency, TF over GST control)
CGCACT | 1.21 fold enrichment (6-mer frequency, TF over GST control) | 1.29 fold enrichment (6-mer frequency, TF over GST control) | 1.18 fold enrichment (6-mer frequency, TF over GST control) | 1.1 fold enrichment (6-mer frequency, TF over GST control) | 1.27 fold enrichment (6-mer frequency, TF over GST control) | 1.23 fold enrichment (6-mer frequency, TF over GST control) | 1.39 fold enrichment (6-mer frequency, TF over GST control) | 1.25 fold enrichment (6-mer frequency, TF over GST control)
TTCGCG | 1.23 fold enrichment (6-mer frequency, TF over GST control) | 1.15 fold enrichment (6-mer frequency, TF over GST control) | 1.1 fold enrichment (6-mer frequency, TF over GST control) | 1.15 fold enrichment (6-mer frequency, TF over GST control) | 1.08 fold enrichment (6-mer frequency, TF over GST control) | 1.07 fold enrichment (6-mer frequency, TF over GST control) | 1.12 fold enrichment (6-mer frequency, TF over GST control) | 1.17 fold enrichment (6-mer frequency, TF over GST control)
TGTCAT | 1.38 fold enrichment (6-mer frequency, TF over GST control) | 1.19 fold enrichment (6-mer frequency, TF over GST control) | 1.12 fold enrichment (6-mer frequency, TF over GST control) | 1.17 fold enrichment (6-mer frequency, TF over GST control) | 1.1 fold enrichment (6-mer frequency, TF over GST control) | 1.09 fold enrichment (6-mer frequency, TF over GST control) | 1.12 fold enrichment (6-mer frequency, TF over GST control) | 1.11 fold enrichment (6-mer frequency, TF over GST control)
